Test results from PubChem BioAssay (EPA / NIEHS).
Results filed as inconclusive are left out. A structure can be active in one record and inactive in another. Active and inactive are the calls of the source. The calls were made as follows, unless noted: active = hit-call score of the fitted dose curve at least 0.9, where 1 is the maximum; inconclusive = response in the unintended direction; inactive = score below 0.9.

Experiments:
[1] = ATG_M_61_CIS: Attagene CIS-FACTORIAL HepG2 Assay for M61 Transcription Factor (Internal Marker) (AID 2282937; active = hit-call score of the fitted dose curve at least 0.9, where 1 is the maximum; inactive = score below 0.9); settings: HepG2 Attagene CIS-FACTORIAL M61 internal marker reporter; actives raise or lower the signal
Outline: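 Using transiently transfected HepG2 liver cells, reporter transcript levels were assessed 24 h post-dosing by RT-PCR and capillary electrophoresis. Changes in either direction were fitted relative to DMSO controls.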

[2] = ATG_MRE_CIS: Attagene CIS-FACTORIAL HepG2 Assay for human Metal Responsive Element (MRE) (AID 2282954; active = hit-call score of the fitted dose curve at least 0.9, where 1 is the maximum; inactive = score below 0.9); settings: HepG2 MRE cis-reporter transcription, Attagene multiplex; actives raise or lower the signal
Outline: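 Cells were transfected with cis-promoter reporter transcription units, then dosed for 24 h. RNA was reverse-transcribed, amplified, fluorescently labelled and resolved by capillary electrophoresis, and activity was fitted in both directions relative to DMSO.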

[3] = ATG_RORE_CIS: Attagene CIS-FACTORIAL HepG2 Assay for human RAR-related Orphan Receptor Element (RORE) (AID 2282959; active = hit-call score of the fitted dose curve at least 0.9, where 1 is the maximum; inactive = score below 0.9); settings: HepG2 Attagene cis-factorial RORE reporter, mRNA; actives raise or lower the signal
Outline: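 Measured here: transcript induction of a cis-regulated reporter in HepG2 cells transiently transfected via FuGene 6. After 24 h, RNA was processed by RT-PCR and fluorescent capillary electrophoresis; DMSO defined baseline activity.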

[4] = target: Hepatocyte nuclear factor 4-alpha (Homo sapiens) (UniProt P41235); experiment: ATG_HNF4a_TRANS: Attagene TRANS-FACTORIAL HepG2 Assay for human Hepatocyte Nuclear Factor 4 alpha (HNF4a) (AID 2282982); settings: HepG2 HNF4a transactivation reporter, mRNA readout
Hepatocyte nuclear factor 4-alpha (Homo sapiens), sequence (P41235 whole entry, looked up, the tested form may be a part): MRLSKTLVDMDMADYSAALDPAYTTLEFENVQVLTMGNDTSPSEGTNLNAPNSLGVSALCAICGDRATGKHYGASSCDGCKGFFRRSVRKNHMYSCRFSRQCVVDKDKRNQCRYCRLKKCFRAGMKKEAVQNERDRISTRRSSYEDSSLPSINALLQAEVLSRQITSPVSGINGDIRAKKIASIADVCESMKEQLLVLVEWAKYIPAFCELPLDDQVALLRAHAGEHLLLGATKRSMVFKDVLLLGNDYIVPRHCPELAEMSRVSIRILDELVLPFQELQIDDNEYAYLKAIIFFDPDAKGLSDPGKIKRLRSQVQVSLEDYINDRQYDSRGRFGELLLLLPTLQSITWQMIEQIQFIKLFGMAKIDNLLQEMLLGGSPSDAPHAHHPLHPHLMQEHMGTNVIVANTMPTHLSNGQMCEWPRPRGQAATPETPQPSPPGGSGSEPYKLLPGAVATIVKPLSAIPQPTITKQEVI
Outline: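 In this trans-factorial format, a chimeric HNF4a-GAL4 fusion drives a GAL4-UAS reporter in transfected HepG2 liver cells. After 24 h treatment, reporter mRNA induction is measured by RT-PCR with capillary electrophoresis, relative to DMSO.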

[5] = target: Myc proto-oncogene protein (Homo sapiens) (UniProt P01106); experiment: ATG_Myc_CIS: Attagene CIS-FACTORIAL HepG2 Assay for human Myelocytomatosis (Myc) Proto-Oncogene Transcription Factor (AID 2282990; active = hit-call score of the fitted dose curve at least 0.9, where 1 is the maximum; inactive = score below 0.9); settings: HepG2, Attagene cis-reporter transcription factor activity; actives raise or lower the signal
Myc proto-oncogene protein (Homo sapiens), sequence (P01106 whole entry, looked up): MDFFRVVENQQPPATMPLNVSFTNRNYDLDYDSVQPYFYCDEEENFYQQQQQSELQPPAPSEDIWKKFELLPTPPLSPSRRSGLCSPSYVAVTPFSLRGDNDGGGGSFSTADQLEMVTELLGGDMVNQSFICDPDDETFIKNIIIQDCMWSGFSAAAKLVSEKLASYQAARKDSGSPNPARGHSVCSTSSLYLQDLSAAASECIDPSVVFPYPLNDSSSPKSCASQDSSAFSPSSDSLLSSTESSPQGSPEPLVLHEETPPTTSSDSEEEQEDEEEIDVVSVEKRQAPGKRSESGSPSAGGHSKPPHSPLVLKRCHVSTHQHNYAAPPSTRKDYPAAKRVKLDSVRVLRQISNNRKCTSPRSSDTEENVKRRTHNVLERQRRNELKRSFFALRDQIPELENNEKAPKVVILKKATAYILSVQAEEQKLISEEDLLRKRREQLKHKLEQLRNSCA
Outline: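 Multiplexed cis-reporter transcription in HepG2 cells after 24 h chemical treatment. Reporter mRNA measured by RT-PCR and capillary electrophoresis fluorescence; activity fitted bidirectionally against DMSO control.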

[6] = ATG_NF_kB_CIS: Attagene CIS-FACTORIAL HepG2 Assay for human Nuclear Factor Kappa B (NF-kB) (AID 2282991; active = hit-call score of the fitted dose curve at least 0.9, where 1 is the maximum; inactive = score below 0.9); settings: HepG2 Attagene cis-factorial NF-kB reporter mRNA; actives raise or lower the signal
Outline: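 After 24 h compound incubation, transfected HepG2 cells yield total RNA; reporter cDNA is PCR-amplified, end-labelled with 6-FAM, HpaI-digested and analysed on a genetic analyser. Endogenous factor activity, DMSO-referenced bidirectional fit.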

[7] = target: Nuclear receptor subfamily 1 group I member 2 (Homo sapiens) (UniProt O75469); experiment: ATG_PXR_TRANS: Attagene TRANS-FACTORIAL HepG2 Assay for human Pregnane X Receptor (PXR) (AID 2283008)
Nuclear receptor subfamily 1 group I member 2 (Homo sapiens), sequence (O75469 whole entry, looked up, the tested form may be a part): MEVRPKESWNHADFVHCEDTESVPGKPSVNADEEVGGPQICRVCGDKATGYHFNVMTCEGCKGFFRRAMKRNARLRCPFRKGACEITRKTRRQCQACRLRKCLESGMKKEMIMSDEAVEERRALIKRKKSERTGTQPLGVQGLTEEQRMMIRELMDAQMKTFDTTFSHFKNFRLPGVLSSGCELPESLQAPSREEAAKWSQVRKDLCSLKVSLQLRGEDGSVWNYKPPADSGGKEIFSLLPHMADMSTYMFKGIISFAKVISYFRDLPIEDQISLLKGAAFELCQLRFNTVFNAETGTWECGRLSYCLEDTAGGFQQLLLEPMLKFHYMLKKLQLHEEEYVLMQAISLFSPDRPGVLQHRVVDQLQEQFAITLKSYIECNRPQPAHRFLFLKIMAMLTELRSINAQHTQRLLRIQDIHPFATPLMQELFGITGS
Outline: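 Transient HepG2 transfectants carrying multiplexed reporter transcription units; PXR activity read through a Gal4 chimera. 24 h exposure. RT-PCR/CE fluorescence; upward curve fit referenced to DMSO.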

[8] = target: Cellular tumor antigen p53 (Homo sapiens) (UniProt P04637); experiment: TOX21_p53_BLA_p2_ratio: Tox21 HCT-116 p53 Agonism Beta-lactamase Assay, Ratio, Phase 2 (AID 2283592)
Cellular tumor antigen p53 (Homo sapiens), sequence (P04637 whole entry, looked up): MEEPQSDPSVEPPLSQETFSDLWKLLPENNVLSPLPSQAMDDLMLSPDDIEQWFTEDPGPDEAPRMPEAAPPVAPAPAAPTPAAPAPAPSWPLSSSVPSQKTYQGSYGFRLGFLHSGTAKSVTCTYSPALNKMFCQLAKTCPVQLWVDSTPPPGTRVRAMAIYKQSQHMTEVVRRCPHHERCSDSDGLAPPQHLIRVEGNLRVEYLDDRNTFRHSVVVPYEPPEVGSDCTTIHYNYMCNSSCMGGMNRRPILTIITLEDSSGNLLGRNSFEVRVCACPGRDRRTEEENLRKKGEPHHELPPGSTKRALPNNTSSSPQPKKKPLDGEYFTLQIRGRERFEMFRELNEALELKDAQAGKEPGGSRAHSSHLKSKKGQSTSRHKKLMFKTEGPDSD
Outline: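 Ratio endpoint: beta-lactamase cleavage of CCF4-AM, blue (460 nm) over green (530 nm). HCT116 reporter line; 16 h treatment, 37C; substrate 2 h RT.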

[9] = target: Cellular tumor antigen p53 (Homo sapiens) (UniProt P04637); experiment: TOX21_p53_BLA_p3_ratio: Tox21 HCT-116 p53 Agonism Beta-lactamase Assay, Ratio, Phase 3 (AID 2283596)
Outline: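 Cells were seeded at 4000/well, rested 5 h at 37C, then dosed with DMSO compound solutions (217-fold dilution) for 16 h. CCF4-AM substrate was loaded for 2 h at room temperature, and the 460/530 nm emission ratio was fitted for gain of signal versus DMSO.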

[10] = TOX21_p53_BLA_p5_viability: Viability Assessment in the Tox21 HCT-116 p53 Agonism Beta-lactamase Assay, Phase 5 (AID 2283600)
Outline: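 Luciferase-coupled ATP quantitation of cells treated for 16 h (37C, 5% CO2) with test chemicals delivered in DMSO via a 217-fold dilution; 4000 cells/well; reagent incubated 30 min at room temperature before luminescence reading.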

[11] = target: Cellular tumor antigen p53 (Homo sapiens) (UniProt P04637); experiment: TOX21_p53_BLA_p4_ratio: Tox21 HCT-116 p53 Agonism Beta-lactamase Assay, Ratio, Phase 4 (AID 2283601)
Outline: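 HCT116 cells carrying an inducible beta-lactamase reporter were plated at 4000 cells/well, rested 5 h, then exposed to compounds in DMSO (217-fold dilution) for 16 h at 37C. CCF4-AM substrate was loaded 2 h at room temperature; 460/530 nm emission ratio scored gain-of-signal versus DMSO.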

[12] = ATG_GRE_CIS: Attagene CIS-FACTORIAL HepG2 Assay for human Glucocorticoid Response Elements (GRE) (AID 2282947; active = hit-call score of the fitted dose curve at least 0.9, where 1 is the maximum; inactive = score below 0.9); settings: HepG2 GRE cis-reporter, Attagene multiplex mRNA; actives raise or lower the signal
Outline: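 Cells (HepG2) bearing transfected cis-promoter reporter transcription units were treated with chemical for 24 hours. Reporter mRNA was measured via RT-PCR with capillary electrophoresis, and activity was fitted in both directions relative to DMSO.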

[13] = target: Hepatocyte nuclear factor 6 (Homo sapiens) (UniProt Q9UBC0); experiment: ATG_HNF6_CIS: Attagene CIS-FACTORIAL HepG2 Assay for human Hepatocyte Nuclear Factor 6 (HNF6) (AID 2282952; active = hit-call score of the fitted dose curve at least 0.9, where 1 is the maximum; inactive = score below 0.9); settings: HepG2 Attagene cis-factorial HNF6 reporter transcription; actives raise or lower the signal
Hepatocyte nuclear factor 6 (Homo sapiens), sequence (Q9UBC0 whole entry, looked up): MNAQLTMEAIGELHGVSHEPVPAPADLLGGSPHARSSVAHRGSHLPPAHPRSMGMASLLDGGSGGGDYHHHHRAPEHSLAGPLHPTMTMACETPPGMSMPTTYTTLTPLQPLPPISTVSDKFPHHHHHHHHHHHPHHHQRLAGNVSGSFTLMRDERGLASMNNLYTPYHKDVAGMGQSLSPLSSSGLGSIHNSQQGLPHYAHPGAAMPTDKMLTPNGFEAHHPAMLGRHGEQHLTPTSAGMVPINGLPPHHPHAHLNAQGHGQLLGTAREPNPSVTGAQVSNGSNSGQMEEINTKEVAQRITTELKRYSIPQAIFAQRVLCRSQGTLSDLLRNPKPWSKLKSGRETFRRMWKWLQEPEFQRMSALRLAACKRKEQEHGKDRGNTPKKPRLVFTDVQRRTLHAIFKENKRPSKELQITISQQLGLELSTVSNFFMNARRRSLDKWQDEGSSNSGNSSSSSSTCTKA
Outline: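 Activity values derive from bidirectional fitting against DMSO of reporter mRNA levels, measured by capillary electrophoresis of labelled RT-PCR products from HepG2 cells exposed 24 h.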

[14] = ATG_PBREM_CIS: Attagene CIS-FACTORIAL HepG2 Assay for human Phenobarbital-responsive Enhancer Module (PBREM) (AID 2282955; active = hit-call score of the fitted dose curve at least 0.9, where 1 is the maximum; inactive = score below 0.9); settings: HepG2 PBREM cis-reporter, Attagene multiplexed transcription; actives raise or lower the signal
Outline: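 Readout: reporter mRNA, fluorescent RT-PCR fragments separated by capillary electrophoresis. System: HepG2 transiently transfected with cis-regulated reporter units. Exposure: 24 h. Analysis: bidirectional, DMSO baseline.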

[15] = ATG_M_06_TRANS: Attagene TRANS-FACTORIAL HepG2 Assay for M06 Transcription Factor (Internal Marker) (AID 2282983); settings: HepG2 Attagene TRANS M06 internal marker reporter
Outline: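 In this multiplexed HepG2 system, compounds are incubated 24 h with cells carrying GAL4-UAS reporter units. Reporter RNA is amplified and resolved by capillary electrophoresis, and induction is scored against DMSO.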

[16] = target: human Peroxisome Proliferator-activated Receptor alpha (PPARa), PPARA (gene 5465) (UniProt Q07869); experiment: ATG_PPARa_TRANS: Attagene TRANS-FACTORIAL HepG2 Assay for human Peroxisome Proliferator-activated Receptor alpha (PPARa) (AID 2283001)
human Peroxisome Proliferator-activated Receptor alpha (PPARa), PPARA (gene 5465), sequence (Q07869 whole entry, looked up): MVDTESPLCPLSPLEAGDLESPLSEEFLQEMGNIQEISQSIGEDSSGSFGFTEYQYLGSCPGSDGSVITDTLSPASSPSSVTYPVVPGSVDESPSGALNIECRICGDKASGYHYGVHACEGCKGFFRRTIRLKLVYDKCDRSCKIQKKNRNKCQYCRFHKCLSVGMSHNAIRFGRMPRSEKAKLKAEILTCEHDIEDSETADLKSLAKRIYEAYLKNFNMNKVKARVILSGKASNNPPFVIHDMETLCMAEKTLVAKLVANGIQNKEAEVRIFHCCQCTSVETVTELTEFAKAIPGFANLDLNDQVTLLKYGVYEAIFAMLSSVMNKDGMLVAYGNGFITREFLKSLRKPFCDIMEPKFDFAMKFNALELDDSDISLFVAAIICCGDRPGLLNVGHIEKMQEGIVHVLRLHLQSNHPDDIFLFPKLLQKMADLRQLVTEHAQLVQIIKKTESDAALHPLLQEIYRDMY
Outline: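 Cells (HepG2) are transfected with multiple reporter transcription units, exposed to chemical for 24 h, then total RNA is reverse-transcribed and amplified. Labelled products are quantified by capillary electrophoresis; induction is referenced to DMSO.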

[17] = target: Peroxisome proliferator-activated receptor gamma (Homo sapiens) (UniProt P37231); experiment: ATG_PPARg_TRANS: Attagene TRANS-FACTORIAL HepG2 Assay for human Peroxisome Proliferator-activated Receptor-gamma (PPARg) (AID 2283007)
Peroxisome proliferator-activated receptor gamma (Homo sapiens), sequence (P37231 whole entry, looked up, the tested form may be a part): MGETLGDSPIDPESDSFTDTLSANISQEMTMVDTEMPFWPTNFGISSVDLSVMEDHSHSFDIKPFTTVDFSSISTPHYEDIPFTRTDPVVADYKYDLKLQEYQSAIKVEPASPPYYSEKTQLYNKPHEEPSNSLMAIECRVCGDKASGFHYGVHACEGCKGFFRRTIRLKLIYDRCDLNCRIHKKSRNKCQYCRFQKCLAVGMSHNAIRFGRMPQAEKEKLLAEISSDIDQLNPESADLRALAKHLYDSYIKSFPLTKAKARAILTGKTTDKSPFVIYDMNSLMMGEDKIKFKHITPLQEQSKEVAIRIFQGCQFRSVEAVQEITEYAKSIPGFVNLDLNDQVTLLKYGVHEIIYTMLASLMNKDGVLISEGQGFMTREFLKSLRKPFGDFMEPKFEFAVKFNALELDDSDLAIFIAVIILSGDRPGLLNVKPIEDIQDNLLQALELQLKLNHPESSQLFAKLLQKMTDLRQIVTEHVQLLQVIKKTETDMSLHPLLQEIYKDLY
Outline: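 Liver-derived HepG2 cells expressing an exogenous NR-Gal4 chimera alongside GAL4-UAS reporter genes; 24 h exposure. Fluorescence of reporter RT-PCR products, separated by capillary electrophoresis, gives mRNA induction relative to DMSO.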

[18] = target: human Retinoid X Receptor beta (RXRb), RXRB (gene 6257) (UniProt P28702); experiment: ATG_RXRb_TRANS: Attagene TRANS-FACTORIAL HepG2 Assay for human Retinoid X Receptor beta (RXRb) (AID 2283013)
human Retinoid X Receptor beta (RXRb), RXRB (gene 6257), sequence (P28702 whole entry, looked up, the tested form may be a part): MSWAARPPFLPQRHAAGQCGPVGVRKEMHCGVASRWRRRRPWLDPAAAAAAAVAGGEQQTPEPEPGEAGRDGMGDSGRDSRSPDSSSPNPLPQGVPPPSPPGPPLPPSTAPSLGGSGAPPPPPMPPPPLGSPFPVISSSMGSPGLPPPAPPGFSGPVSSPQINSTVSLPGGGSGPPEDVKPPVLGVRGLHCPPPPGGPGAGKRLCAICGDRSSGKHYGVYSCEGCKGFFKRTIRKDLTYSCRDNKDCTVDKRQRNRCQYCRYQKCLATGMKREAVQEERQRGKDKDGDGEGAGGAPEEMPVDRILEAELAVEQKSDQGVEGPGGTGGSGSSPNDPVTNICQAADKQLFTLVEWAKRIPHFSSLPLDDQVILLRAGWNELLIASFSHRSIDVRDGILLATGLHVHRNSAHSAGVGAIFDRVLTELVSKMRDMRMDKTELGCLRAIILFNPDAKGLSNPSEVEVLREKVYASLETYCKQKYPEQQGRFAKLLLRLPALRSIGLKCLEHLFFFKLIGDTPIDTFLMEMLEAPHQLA
Outline: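 Chimeric receptor-Gal4 activity was assessed in transiently transfected human HepG2 cells after 24 h exposure. Transcripts from GAL4-UAS reporters were quantified by fluorescent RT-PCR and capillary electrophoresis, with DMSO as negative control and baseline.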

[19] = target: Paired box protein Pax-6 (Homo sapiens) (UniProt P26367); experiment: ATG_Pax6_CIS: Attagene CIS-FACTORIAL HepG2 Assay for human Paired Box 6 (PAX6) (AID 2282956; active = hit-call score of the fitted dose curve at least 0.9, where 1 is the maximum; inactive = score below 0.9); settings: HepG2 CIS-FACTORIAL PAX6 reporter transcription, RNA readout; actives raise or lower the signal
Paired box protein Pax-6 (Homo sapiens), sequence (P26367 whole entry, looked up): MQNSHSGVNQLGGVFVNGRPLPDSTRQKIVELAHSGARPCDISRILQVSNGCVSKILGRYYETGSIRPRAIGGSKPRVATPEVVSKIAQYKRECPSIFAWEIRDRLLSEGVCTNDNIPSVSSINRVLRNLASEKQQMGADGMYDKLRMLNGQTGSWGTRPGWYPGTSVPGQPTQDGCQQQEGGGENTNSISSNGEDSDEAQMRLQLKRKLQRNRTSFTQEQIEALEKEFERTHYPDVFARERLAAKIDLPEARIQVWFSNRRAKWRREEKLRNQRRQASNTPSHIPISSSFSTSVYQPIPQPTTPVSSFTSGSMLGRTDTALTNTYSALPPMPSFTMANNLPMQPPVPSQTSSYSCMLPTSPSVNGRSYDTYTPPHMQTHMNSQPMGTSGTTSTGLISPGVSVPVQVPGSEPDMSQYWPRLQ
Outline: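 Values derive from bidirectional curve fitting of reporter mRNA signal relative to DMSO. HepG2 cells bearing transfected cis-regulated MRTUs were exposed for 24 h; transcripts were read by RT-PCR and capillary electrophoresis.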

[20] = target: Cellular tumor antigen p53 (Homo sapiens) (UniProt P04637); experiment: TOX21_p53_BLA_p5_ratio: Tox21 HCT-116 p53 Agonism Beta-lactamase Assay, Ratio, Phase 5 (AID 2283599)
Outline: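 HCT-116 cells carrying a p53-inducible beta-lactamase reporter were seeded at 4000 cells/well and dosed after 5 h with compound in DMSO (217-fold dilution). After 16 h at 37C, CCF4-AM substrate was added for 2 h, and the 460/530 nm emission ratio was scored as gain-of-signal versus DMSO.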

Measured: AC50

COC(=O)COc1ccc(Cl)cc1Cl
inactive: [1] | [2] | [3] | [4] | [5] | [6] | [7] | [8] | [9] | [10] | [11]

Nc1c(Cl)c(Cl)c(Cl)c(Cl)c1Cl
inactive: [1] | [12] | [13] | [2] | [14] | [3] | [15] | [5] | [16] | [17]
active: [7] 13.3 µM | [18] 28.6 µM

CCc1cccc(C)c1N(C(=O)CCl)[C@@H](C)COC
inactive: [13] | [14] | [19] | [15] | [6] | [18] | [8] | [9] | [20] | [10] | [11]
active: [2] 31.3 µM | [17] 27 µM | [7] 0.18 µM

CC(C)(C)C(=O)CCl
active: [2] 77.1 µM | [17] 25.7 µM
inactive: [1] | [12] | [13] | [19] | [4] | [6] | [16] | [7] | [18] | [8] | [9] | [20] | [10] | [11]

CC(C)(O)C#N
inactive: [1] | [13] | [2] | [14] | [19] | [3] | [4] | [15] | [5] | [16] | [17] | [7] | [8] | [9] | [20] | [10] | [11]
active: [18] 78.5 µM

CC[N+](=O)[O-]
inactive: [1] | [12] | [13] | [2] | [14] | [19] | [3] | [4] | [15] | [5] | [6] | [16] | [17] | [7] | [18] | [8] | [9] | [20] | [10] | [11]

COc1cc(OC)c(OC)cc1C=O
inactive: [1] | [12] | [13] | [2] | [14] | [19] | [4] | [5] | [6] | [17] | [7] | [18] | [9] | [20] | [10] | [11]

O=C1C=CC(=O)C=C1
inactive: [13] | [2] | [14] | [19] | [3] | [4] | [15] | [5] | [6] | [16] | [17] | [7] | [8] | [9] | [20] | [10]
active: [9] 71.3 µM
